Experimental data taken from paper PMC5700166.
Changes are numbered by the printed parent chain.

Assays:
Assay in all cases: protein-binding microarray (PBM); PBM: ~300 nM protein, 6 mM HEPES pH 7.8, 80 mM KCl, 0.5 mM EDTA, 0.5 mM EGTA, 6% glycerol, 35 ng/ul poly-dIdC, 1% milk, 1 h, room temperature; Ap Aiptasia and Nv Nematostella (sea anemones) / Co Capsaspora / Aq Amphimedon (sponge) / Dm Drosophila / Hu human; RHD is the Rel homology domain; high values mean tight binding
Conditions in all cases: dsDNA, one strand shown
[1] = biological target: T1, GST-Ap-NF-kB RHD (Exaiptasia pallida (Aiptasia), UniProt A0A913YAJ5 2-422)
T1 sequence: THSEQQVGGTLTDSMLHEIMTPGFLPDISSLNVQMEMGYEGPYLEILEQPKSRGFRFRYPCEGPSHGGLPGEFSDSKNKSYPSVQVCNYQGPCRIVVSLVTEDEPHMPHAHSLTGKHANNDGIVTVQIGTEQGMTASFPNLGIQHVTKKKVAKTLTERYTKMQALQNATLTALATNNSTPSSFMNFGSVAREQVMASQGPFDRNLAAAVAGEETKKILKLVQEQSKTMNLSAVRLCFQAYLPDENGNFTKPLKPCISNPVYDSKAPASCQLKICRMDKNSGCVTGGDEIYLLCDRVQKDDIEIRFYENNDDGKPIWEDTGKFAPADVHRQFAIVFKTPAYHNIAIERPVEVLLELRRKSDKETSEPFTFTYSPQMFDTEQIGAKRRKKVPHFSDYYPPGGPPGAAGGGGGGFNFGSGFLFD

[2] = biological target: T2, GST-Nv-NF-kB (Cys allele) (Nematostella vectensis, UniProt E5G601 2-411)
T2 sequence: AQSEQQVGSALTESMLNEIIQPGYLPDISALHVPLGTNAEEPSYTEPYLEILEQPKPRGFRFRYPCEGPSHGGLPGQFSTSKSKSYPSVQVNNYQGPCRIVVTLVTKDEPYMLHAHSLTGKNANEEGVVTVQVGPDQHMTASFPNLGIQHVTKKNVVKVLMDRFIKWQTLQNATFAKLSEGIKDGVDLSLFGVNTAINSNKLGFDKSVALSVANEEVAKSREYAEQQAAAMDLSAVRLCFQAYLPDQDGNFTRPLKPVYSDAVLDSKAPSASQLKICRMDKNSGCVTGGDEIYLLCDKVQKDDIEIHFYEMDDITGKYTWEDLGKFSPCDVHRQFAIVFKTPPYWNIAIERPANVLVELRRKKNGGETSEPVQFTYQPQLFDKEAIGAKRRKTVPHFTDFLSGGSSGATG

[3] = biological target: T3, GST-Nv-NF-kB (Ser allele) (Nematostella vectensis, UniProt A7UNT2 2-411)
T3 sequence: T2 sequence with Q21R, C66S, S207N, E215Q, V217A, E225K, A268E, D399E

[4] = biological target: T4, GST-Co-NF-kB (Capsaspora owczarzaki, UniProt F1ARL5 200-546)
T4 sequence: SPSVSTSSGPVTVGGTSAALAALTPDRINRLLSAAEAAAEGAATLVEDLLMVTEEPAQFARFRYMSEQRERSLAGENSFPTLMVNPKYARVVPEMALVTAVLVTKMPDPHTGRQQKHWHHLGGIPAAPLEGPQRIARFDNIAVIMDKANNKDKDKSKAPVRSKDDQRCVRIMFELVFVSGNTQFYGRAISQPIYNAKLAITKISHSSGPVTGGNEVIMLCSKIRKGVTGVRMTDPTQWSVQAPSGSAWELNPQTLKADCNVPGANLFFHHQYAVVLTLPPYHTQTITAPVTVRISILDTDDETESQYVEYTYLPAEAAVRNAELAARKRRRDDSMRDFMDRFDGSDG

[5] = biological target: T5, GST-Dm-Relish (Drosophila melanogaster, UniProt Q94527 99-473)
T5 sequence: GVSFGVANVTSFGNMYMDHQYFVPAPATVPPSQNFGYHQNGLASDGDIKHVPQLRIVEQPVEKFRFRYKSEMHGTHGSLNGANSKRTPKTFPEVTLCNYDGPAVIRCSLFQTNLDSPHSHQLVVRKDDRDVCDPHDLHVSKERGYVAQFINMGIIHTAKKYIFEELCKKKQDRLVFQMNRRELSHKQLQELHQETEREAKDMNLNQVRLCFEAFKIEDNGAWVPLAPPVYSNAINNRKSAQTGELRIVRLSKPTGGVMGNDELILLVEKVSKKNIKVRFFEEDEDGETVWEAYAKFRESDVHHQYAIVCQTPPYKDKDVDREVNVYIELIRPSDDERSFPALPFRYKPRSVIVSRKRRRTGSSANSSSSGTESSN

[6] = biological target: T6, GST-Aq-NF-kB (Amphimedon queenslandica, UniProt A9Y5G7 2-389)
T6 sequence: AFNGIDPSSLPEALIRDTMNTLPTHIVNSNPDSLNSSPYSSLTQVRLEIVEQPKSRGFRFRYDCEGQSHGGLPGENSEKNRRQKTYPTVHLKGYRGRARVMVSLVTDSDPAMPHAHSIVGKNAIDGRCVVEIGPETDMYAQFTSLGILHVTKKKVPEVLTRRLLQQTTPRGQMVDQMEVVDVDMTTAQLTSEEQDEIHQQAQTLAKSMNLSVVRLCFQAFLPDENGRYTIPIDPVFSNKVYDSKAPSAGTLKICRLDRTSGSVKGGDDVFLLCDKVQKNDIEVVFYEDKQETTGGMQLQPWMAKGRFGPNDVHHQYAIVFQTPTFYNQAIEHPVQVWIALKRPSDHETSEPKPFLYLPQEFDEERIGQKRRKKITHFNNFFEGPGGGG

[7] = biological target: GST-Hu-p50 (Homo sapiens, UniProt P19838 7-356)
Chain of GST-Hu-p50 (P19838 7-356): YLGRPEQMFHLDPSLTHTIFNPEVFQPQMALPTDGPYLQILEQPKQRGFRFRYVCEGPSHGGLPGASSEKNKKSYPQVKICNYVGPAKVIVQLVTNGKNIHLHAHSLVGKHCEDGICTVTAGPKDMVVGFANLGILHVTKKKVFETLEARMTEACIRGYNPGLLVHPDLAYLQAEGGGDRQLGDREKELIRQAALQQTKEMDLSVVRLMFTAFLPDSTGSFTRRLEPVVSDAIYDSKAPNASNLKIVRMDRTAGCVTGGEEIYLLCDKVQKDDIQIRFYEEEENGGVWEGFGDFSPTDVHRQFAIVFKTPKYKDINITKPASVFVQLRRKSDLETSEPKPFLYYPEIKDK

CCGATTAACATCAGAAAATACCCTGATGTTAATCGGGTCTTGATTCGCTTGACGCTGCTG
binding signal [1]: 5.86 z-score | binding signal [2]: 8.27 z-score | binding signal [3]: 7.72 z-score | binding signal [4]: 1.93 z-score | binding signal [5]: 6.76 z-score | binding signal [6]: 7.37 z-score | binding signal [7]: 6.32 z-score

CCGATTAACATCAGGGGGATTAATGATGTTAATCGGGTCTTGATTCGCTTGACGCTGCTG
binding signal [1]: 6.25 z-score | binding signal [2]: 6.39 z-score | binding signal [3]: 7.21 z-score | binding signal [4]: 6.77 z-score | binding signal [5]: 5.97 z-score | binding signal [6]: 5.39 z-score | binding signal [7]: 6.36 z-score

CCGATTAACATCAAGACTCCCCCTGATGTTAATCGGGTCTTGATTCGCTTGACGCTGCTG
binding signal [1]: 6.35 z-score | binding signal [2]: 5.25 z-score | binding signal [3]: 5.92 z-score | binding signal [4]: 5.87 z-score | binding signal [5]: 4.5 z-score | binding signal [6]: 5.15 z-score | binding signal [7]: 5.69 z-score

CCGATTAACATCAAGGGGAATAATGATGTTAATCGGGTCTTGATTCGCTTGACGCTGCTG
binding signal [1]: 5.34 z-score | binding signal [2]: 8.01 z-score | binding signal [3]: 8.1 z-score | binding signal [4]: 7.2 z-score | binding signal [5]: 4.17 z-score | binding signal [6]: 5.64 z-score | binding signal [7]: 5.62 z-score

CCGATTAACATCAAAACACTCCCTGATGTTAATCGGGTCTTGATTCGCTTGACGCTGCTG
binding signal [1]: 2.25 z-score | binding signal [2]: 3.3 z-score | binding signal [3]: 2.69 z-score | binding signal [4]: 2.06 z-score | binding signal [5]: 1.28 z-score | binding signal [6]: 4.45 z-score | binding signal [7]: 2.59 z-score

CCGATTAACATCAGGATTACCCCTGATGTTAATCGGGTCTTGATTCGCTTGACGCTGCTG
binding signal [1]: 4.61 z-score | binding signal [2]: 4.15 z-score | binding signal [3]: 3.63 z-score | binding signal [4]: 3.97 z-score | binding signal [5]: 4.19 z-score | binding signal [6]: 5.53 z-score | binding signal [7]: 3.75 z-score

CCGATTAACATCAGGCCTTTCCCTGATGTTAATCGGGTCTTGATTCGCTTGACGCTGCTG
binding signal [1]: 2.77 z-score | binding signal [2]: 4.72 z-score | binding signal [3]: 2.62 z-score | binding signal [4]: 1.36 z-score | binding signal [5]: 5.87 z-score | binding signal [6]: 6.74 z-score | binding signal [7]: 3.53 z-score

CCGATTAACATCACCCCGTCCCCTGATGTTAATCGGGTCTTGATTCGCTTGACGCTGCTG
binding signal [1]: 4.62 z-score | binding signal [2]: 3.83 z-score | binding signal [3]: 3.99 z-score | binding signal [4]: 3.98 z-score | binding signal [5]: 2.65 z-score | binding signal [6]: 4.15 z-score | binding signal [7]: 3.21 z-score

CCGATTAACATCAGGGAATGTTATGATGTTAATCGGGTCTTGATTCGCTTGACGCTGCTG
binding signal [1]: 2.55 z-score | binding signal [2]: 4.38 z-score | binding signal [3]: 3.78 z-score | binding signal [4]: 2.75 z-score | binding signal [5]: 1.85 z-score | binding signal [6]: 5.04 z-score | binding signal [7]: 3.32 z-score

CCGATTAACATCAAAGATCCCCCTGATGTTAATCGGGTCTTGATTCGCTTGACGCTGCTG
binding signal [1]: 7.86 z-score | binding signal [2]: 7.46 z-score | binding signal [3]: 7.79 z-score | binding signal [4]: 6.69 z-score | binding signal [5]: 8.85 z-score | binding signal [6]: 6.88 z-score | binding signal [7]: 6.85 z-score

CCGATTAACATCAGGGGAGTACCTGATGTTAATCGGGTCTTGATTCGCTTGACGCTGCTG
binding signal [1]: 7.52 z-score | binding signal [2]: 5.33 z-score | binding signal [3]: 6.46 z-score | binding signal [4]: 3.7 z-score | binding signal [5]: 7.86 z-score | binding signal [6]: 7.18 z-score | binding signal [7]: 4.93 z-score

CCGATTAACATCAAATTTCCCAGTGATGTTAATCGGGTCTTGATTCGCTTGACGCTGCTG
binding signal [1]: 2.47 z-score | binding signal [2]: 3.48 z-score | binding signal [3]: 3.63 z-score | binding signal [4]: 4.39 z-score | binding signal [5]: 2.71 z-score | binding signal [6]: 3.48 z-score | binding signal [7]: 3.07 z-score

CCGATTAACATCAGGGAACTCCCTGATGTTAATCGGGTCTTGATTCGCTTGACGCTGCTG
binding signal [1]: 8.33 z-score | binding signal [2]: 10.6 z-score | binding signal [3]: 6.92 z-score | binding signal [4]: 3.39 z-score | binding signal [5]: 9 z-score | binding signal [6]: 9.76 z-score | binding signal [7]: 6.16 z-score

CCGATTAACATCAGGAAATTCCCTGATGTTAATCGGGTCTTGATTCGCTTGACGCTGCTG
binding signal [1]: 6.31 z-score | binding signal [2]: 9.9 z-score | binding signal [3]: 8.03 z-score | binding signal [4]: 4.13 z-score | binding signal [5]: 6.79 z-score | binding signal [6]: 9.8 z-score | binding signal [7]: 6.16 z-score

CCGATTAACATCAAGGGTGGGAATGATGTTAATCGGGTCTTGATTCGCTTGACGCTGCTG
binding signal [1]: 1.69 z-score | binding signal [2]: 1.84 z-score | binding signal [3]: 1.42 z-score | binding signal [4]: 2.88 z-score | binding signal [5]: 1.66 z-score | binding signal [6]: 2.63 z-score | binding signal [7]: 1.83 z-score

CCGATTAACATCAAGTTCCCCCATGATGTTAATCGGGTCTTGATTCGCTTGACGCTGCTG
binding signal [1]: 7.14 z-score | binding signal [2]: 6.4 z-score | binding signal [3]: 6.97 z-score | binding signal [4]: 10.1 z-score | binding signal [5]: 4.93 z-score | binding signal [6]: 5.56 z-score | binding signal [7]: 6.24 z-score

CCGATTAACATCAGATATTCCCATGATGTTAATCGGGTCTTGATTCGCTTGACGCTGCTG
binding signal [1]: 3.86 z-score | binding signal [2]: 3.21 z-score | binding signal [3]: 3.17 z-score | binding signal [4]: 2.8 z-score | binding signal [5]: 1.78 z-score | binding signal [6]: 2.67 z-score | binding signal [7]: 1.97 z-score
